The values that follow come from PubChem BioAssay (Tox21).

A number with no mark means an inactive call. Records with an inconclusive call do not appear. Activity calls are given as the source filed them. Unless noted, the call rests on the fitted dose curve.

The target in assay [1] is Acetylcholinesterase (Homo sapiens) (UniProt P22303). The assay can be described thus: Acetylcholinesterase (AChE) small molecule antagonists: colormetric cell-based qHTS assay (AID 1347395). Further: nearly all actives have a fitted effect of over 30% in size. Further: potency means the concentration at half of the fitted maximal effect. In short, it runs like this: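 Colorimetric read-out: DTNB detects thiocholine released when cellular AChE in SH-SY5Y cells hydrolyses acetylthiocholine. Cells attached overnight, received compound for 30 min at 37 C, then substrate mix for 90 min at 37 C.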
Acetylcholinesterase (Homo sapiens), sequence (P22303 whole entry, looked up): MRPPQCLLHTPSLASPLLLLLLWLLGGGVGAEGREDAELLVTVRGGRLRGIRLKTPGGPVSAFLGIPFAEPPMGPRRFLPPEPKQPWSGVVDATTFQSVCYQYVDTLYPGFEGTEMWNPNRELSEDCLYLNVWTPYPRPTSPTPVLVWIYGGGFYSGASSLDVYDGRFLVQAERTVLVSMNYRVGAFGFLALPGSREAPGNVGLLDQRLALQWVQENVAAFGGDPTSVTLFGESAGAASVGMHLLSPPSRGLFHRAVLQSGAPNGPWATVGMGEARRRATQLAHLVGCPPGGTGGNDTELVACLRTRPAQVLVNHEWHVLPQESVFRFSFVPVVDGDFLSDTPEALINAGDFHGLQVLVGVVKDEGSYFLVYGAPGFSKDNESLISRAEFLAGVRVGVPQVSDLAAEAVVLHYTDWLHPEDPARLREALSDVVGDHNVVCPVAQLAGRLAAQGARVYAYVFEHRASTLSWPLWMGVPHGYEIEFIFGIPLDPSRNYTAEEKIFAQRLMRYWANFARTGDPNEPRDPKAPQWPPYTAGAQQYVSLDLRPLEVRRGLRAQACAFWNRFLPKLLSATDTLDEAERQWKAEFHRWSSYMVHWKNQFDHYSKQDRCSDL
Background: Quantitative high-throughput screening tests each substance at several concentrations.

Assay [2] has the same target. The assay is described as follows: Acetylcholinesterase (AChE) small molecule antagonists: enzyme-based qHTS assay (AID 1347397). Further: nearly all actives have a fitted effect of over 55% in size. Further: potency means the concentration at half of the fitted maximal effect. Particulars: Potency: AChE enzyme activity inhibition; outcome: AChE enzyme activity inhibition. The method, boiled down:
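Recombinant human AChE (50 mU/mL) preincubated with compound 30 min at room temperature; acetylthiocholine plus DTNB then added, and thiocholine formation read colorimetrically after 10 min at room temperature. DMSO served as vehicle control.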

Assay [3] has the same target. The assay can be described thus: Acetylcholinesterase (AChE) small molecule antagonists: fluorescence cell-based qHTS assay (AID 1347398). Further: nearly all actives have a fitted effect of over 50% in size. Further: potency means the concentration at half of the fitted maximal effect. The following applies: Potency: AChE activity; outcome: AChE activity. In short, it runs like this: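 SH-SY5Y cells (2000/well), attached overnight, incubated with compound 30 min at 37 C. Acetylthiocholine plus Thiolite Green then added for 40 min at room temperature. Thiocholine fluorescence (Ex/Em 490/520 nm) reports cellular AChE activity.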

Assay [4] shares this target. The assay is described as follows: Acetylcholinesterase (AChE) small molecule antagonists: enzyme-based qHTS assay with human liver microsomes (AID 1347399). Further: nearly all actives have a fitted effect of over 60% in size. Further: potency means the concentration at half of the fitted maximal effect. The following applies: Potency: qHTS inhibition; outcome: qHTS inhibition. The method, boiled down: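 Recombinant human AChE (50 mU/mL in the enzyme mix) and human liver microsomes (0.25 mg/mL final) were preincubated with compound and NADPH (0.25 mg/mL final) for 30 min at 37 C. Acetylthiocholine/DTNB was then added; thiocholine was read colorimetrically after 10 min at room temperature.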

In the next assay the target is Aromatase (Homo sapiens) (UniProt P11511). The assay can be described thus: qHTS assay to identify aromatase inhibitors (AID 743083; active means well fitted inhibition curve with a large enough effect in the repeat runs; further: series mostly up to about 70 µM; nearly all actives have a fitted effect of over 55% in size).
Aromatase (Homo sapiens), sequence (P11511 whole entry, looked up): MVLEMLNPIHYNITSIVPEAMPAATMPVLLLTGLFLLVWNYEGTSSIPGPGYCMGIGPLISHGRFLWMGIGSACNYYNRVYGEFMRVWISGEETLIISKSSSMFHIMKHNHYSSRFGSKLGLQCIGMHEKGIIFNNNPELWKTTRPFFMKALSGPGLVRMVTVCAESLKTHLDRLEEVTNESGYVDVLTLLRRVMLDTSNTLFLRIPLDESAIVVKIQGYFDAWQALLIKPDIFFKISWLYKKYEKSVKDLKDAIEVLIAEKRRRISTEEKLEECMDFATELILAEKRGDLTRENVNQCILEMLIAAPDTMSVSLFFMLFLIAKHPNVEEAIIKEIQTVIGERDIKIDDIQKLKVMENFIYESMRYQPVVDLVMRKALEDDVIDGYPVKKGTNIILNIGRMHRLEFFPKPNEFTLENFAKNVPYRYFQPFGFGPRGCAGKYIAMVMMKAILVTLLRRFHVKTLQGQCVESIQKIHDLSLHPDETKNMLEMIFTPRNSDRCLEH
Assay [5] is described as follows: qHTS assay for small molecule agonists of the p53 signaling pathway (AID 651631). Further: nearly all actives have a fitted effect of over 15% in size. The method, boiled down:
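Read-out is beta-lactamase FRET fluorescence measured 2 h after substrate addition at room temperature, in HCT-116 cells with a p53 response element-driven reporter exposed to compounds for 16 h at 37 °C.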

Regarding `C1=CCC2CC=CC2C1` (stereo unspecified), the Potency result in assay [1], in assay [2], in assay [3] and in assay [4] was “inactive” each time.

For the compound `NNc1nc(-c2ccc(N)cc2)cs1`, the Potency entry in assay [1], in assay [2], in assay [3] and in assay [4] was “inactive” each time.

For the compound `C=CC1CC2C=CC1C2` (stereo unspecified), the Potency result in assay [1], in assay [2], in assay [3] and in assay [4] was “inactive” throughout.

Take `O=C1Nc2ccc(Cl)cc2[C@@](C#CC2CC2)(C(F)(F)F)O1`: the Potency entry in assay [1], in assay [2], in assay [3] and in assay [4] was “inactive” throughout.

As for `CC(C)=CCNc1ncnc2c1ncn2[C@@H]1O[C@H](CO)[C@@H](O)[C@H]1O`, the Potency result in assay [1], in assay [2], in assay [3] and in assay [4] was “inactive” each time.

In the case of `CC(C)C1CCC(C(=O)N[C@H](Cc2ccccc2)C(=O)O)CC1` (stereo partly specified), the Potency entry in assay [1], in assay [2], in assay [3] and in assay [4] was “inactive” throughout.

On to `CCCCCc1ccc(O)cc1`, for which the Potency result in assay [1], in assay [2], in assay [3] and in assay [4] was “inactive” in each case.

In the case of `CCN(CC)CCNC(=O)COc1ccc(Cl)cc1`, the Potency result in assay [1], in assay [2], in assay [3] and in assay [4] was “inactive” in each case.

Turning to `c1ccc2cc3c4ccccc4c4ccccc4c3cc2c1`, the Potency result in assay [1], in assay [2], in assay [3] and in assay [4] was “inactive” each time.

For `CCC1=C(C)CN(C(=O)NCCc2ccc(S(=O)(=O)NC(=O)NC3CCC(C)CC3)cc2)C1=O` (stereo unspecified), the Potency result in assay [1], in assay [2], in assay [3] and in assay [4] was “inactive” throughout.

Take `O=C1CCC(=O)N1`: the Potency entry in assay [1], in assay [2], in assay [3] and in assay [4] was “inactive” each time.

As for `CN(C)C(C)(C)CO`, the Potency entry in assay [1], in assay [2], in assay [3] and in assay [4] was “inactive” throughout.

Consider `CCCCCOC(=O)CCCCC`, for which the Potency entry in assay [1], in assay [2], in assay [3] and in assay [4] was “inactive” throughout.

For the compound `CCCc1ccc(OC)cc1`, the Potency result in assay [1], in assay [2], in assay [3] and in assay [4] was “inactive” throughout.

For the compound `S=P(N1CC1)(N1CC1)N1CC1`, the Potency in assay [1] is 66.7 µM (active); in assay [2] it was 59.4 µM (active); in assay [3] it was 33.4 µM (active); in assay [4], 74.8 µM (active).

As to `CC(C)(C)c1ccc(-c2ccc(C(C)(C)C)cc2)cc1`, the Potency entry in assay [1], in assay [2], in assay [3] and in assay [4] was “inactive” in each case.

With `CCOCCOCCOC(C)=O`, the Potency entry in assay [1], in assay [2], in assay [3] and in assay [4] was “inactive” in each case.

With `CCCCCCCCCCCCCOP(=O)(O)O`, the Potency result in assay [1], in assay [2], in assay [3] and in assay [4] was “inactive” throughout.

In the case of `CC(C)C(OC(=O)c1ccccc1)C(C)(C)COC(=O)c1ccccc1` (stereo unspecified), the Potency result in assay [1], in assay [2], in assay [3] and in assay [4] was “inactive” throughout.

With `Cc1cccc(CN2CCN(C(c3ccccc3)c3ccc(Cl)cc3)CC2)c1` (stereo unspecified), the Potency entry in assay [1], in assay [2], in assay [3] and in assay [4] was “inactive” in each case.

In the case of `CC1CC(=O)CC(C)(C)C1` (stereo unspecified), the Potency result in assay [1], in assay [2], in assay [3] and in assay [4] was “inactive” in each case.

On to `Nc1ccc2c(S(=O)(=O)O)cccc2c1S(=O)(=O)O`, for which the Potency result in assay [1], in assay [2], in assay [3] and in assay [4] was “inactive” each time.

As to `Nc1ccc2ccccc2c1S(=O)(=O)O`, the Potency result in assay [1], in assay [2], in assay [3] and in assay [4] was “inactive” each time.

For the compound `CC(CN)CC(C)(C)CCN` (stereo unspecified), the Potency entry in assay [1], in assay [2] and in assay [4] was “inactive” in each case.

For `Cc1cc(C)c(N)cc1C`, the Potency entry (with Aromatase (Homo sapiens); in assay [1]; in assay [2]; in assay [3]; in assay [4]) was “inactive” each time.

On to `CC(CO)(CO)[N+](=O)[O-]`, for which the Potency result (with Aromatase (Homo sapiens); in assay [1]; in assay [2]; in assay [3]; in assay [4]) was “inactive” each time.

As to `CCOC(=O)[C@@H](C)Oc1ccc(Oc2nc3ccc(Cl)cc3o2)cc1`, the Potency result in assay [1], in assay [2], in assay [3] and in assay [4] was “inactive” throughout.

Take `FC(F)(F)c1ccc(Cl)cc1Cl`: the Potency result in assay [1], in assay [2], in assay [3] and in assay [4] was “inactive” in each case.

As for `O=C(Oc1ccccc1)c1ccccc1C(=O)Oc1ccccc1`, the Potency result (in the assay with Aromatase (Homo sapiens); in assay [1]; in assay [2]; in assay [3]; in assay [4]) was “inactive” each time.

On to `CN1C(=O)OC(C)(C)C1=O`, for which the Potency entry in assay [1], in assay [2] and in assay [4] was “inactive” throughout.

In the case of `CCC(C)(CCC(C)C)C(=O)O` (stereo unspecified), the Potency entry in assay [1], in assay [2] and in assay [4] was “inactive” in each case.

Regarding `Cc1ccc(O)c(O)c1`, the Potency result in assay [1], in assay [2] and in assay [4] was “inactive” throughout.

For the compound `Cc1[nH]cnc1-c1ccc(Cl)cc1`, the Potency entry in assay [1], in assay [2], in assay [3] and in assay [4] was “inactive” in each case.

Regarding `Cc1cc(C(C)(C)C)cc(C)c1CC1=NCCN1`, the Potency entry in assay [1], in assay [2], in assay [3] and in assay [4] was “inactive” in each case.

Regarding `CCCCN(CCCC)CC(O)c1cc(Cl)cc2c1-c1ccc(Cl)cc1/C2=C/c1ccc(Cl)cc1` (stereo unspecified), the Potency result in assay [1], in assay [2] and in assay [4] was “inactive” in each case.

In the case of `C1=C\CC/C=C\CC/C=C\CC/1`, the Potency result in assay [5], in assay [1], in assay [2], in assay [3] and in assay [4] was “inactive” throughout.

With `NCC1(Cc2noc(=O)[nH]2)CCCCC1`, the Potency entry in assay [1], in assay [2], in assay [3] and in assay [4] was “inactive” each time.

For the compound `CCCC(CC)CCCCCCCN` (stereo unspecified), the Potency result in assay [1], in assay [2], in assay [3] and in assay [4] was “inactive” each time.

On to `CCC(OCCCOC)OC(C)=O` (stereo unspecified), for which the Potency entry in assay [1], in assay [2], in assay [3] and in assay [4] was “inactive” in each case.

Turning to `Cc1nccn1-c1ccc(Sc2cccc(C3(C(N)=O)CCOCC3)c2)cc1`, the outcome in assay [1], in assay [2] and in assay [4] was inactive.

With `O=C(Cl)c1cc(C(=O)Cl)cc(C(=O)Cl)c1`, the Potency result in assay [1], in assay [2] and in assay [4] was “inactive” in each case.

As to `O=C(CCCCCCC(=O)Nc1ccccc1)NO`, the Potency entry in assay [1], in assay [2], in assay [3] and in assay [4] was “inactive” in each case.

As to `Cc1ccc(C)c(N)c1`, the Potency result in assay [5], in assay [1], in assay [2], in assay [3] and in assay [4] was “inactive” throughout.

In the case of `CCCCOC(=O)[C@@H](C)Oc1ccc(Oc2ccc(C(F)(F)F)cn2)cc1`, the Potency entry in assay [1], in assay [2], in assay [3] and in assay [4] was “inactive” throughout.

For the compound `CCCCCCOC(=O)CCC`, the Potency entry in assay [1], in assay [2], in assay [3] and in assay [4] was “inactive” each time.

Turning to `CCCCOCCOC(=O)COc1nc(Cl)c(Cl)cc1Cl`, the Potency result in assay [1], in assay [2] and in assay [4] was “inactive” throughout.
